Screening results deposited in PubChem by National Center for Advancing Translational Sciences (NCATS).
KDM5B inhibitor: Primary screen for KDM5B Histone Demethylases FDH-coupled qHTS; Lysine-specific demethylase 5B (Homo sapiens), Q9UGL1; KDM5B demethylase, FDH-coupled NADH fluorescence (FDH is formaldehyde dehydrogenase); Potency, µM (top dose mostly 57.7 µM), most hits filed as inhibitors; 220,000 compounds, 2.6% hits; AID 1347165, 2019; active = well fitted inhibition curve with a large enough effect; also: nearly all actives have a fitted effect of over 70% in size
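Inhibition is measured as reduced NADH fluorescence generation from FDH coupling to formaldehyde release. Truncated KDM5BΔAP at 200 nM final acts on H3K4me3 peptide (12.5 µM in substrate mix) in pH 7.5 HEPES buffer with Tween-20, 30 min, room temperature.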
Hits are given with their value; n = inactive. The sample as a whole holds a higher share of hits than the screen did.

SMILES	KDM5B inhibitor
COc1ccc(-c2cc(C(=O)NCCc3cnc[nH]3)c3c(c2)N(C)CCO3)cn1	28.2µM
COC(CNC(=O)c1ccc(CNS(=O)(=O)c2ccc(C)cc2)cc1)OC	n
N#Cc1ccc(COc2ccc3ccccc3c2CN2CCCCC2)cc1	n
COc1ccc(-c2cc(C(=O)NCCCN3CCOCC3)c3ccccc3n2)cc1OC	n
O=C(CC1CCCC1)Nc1cnc(-c2cccnc2)nc1	n
C/C(=C/C(=O)C(F)(F)F)N1CCN(c2ccccn2)CC1	n
COc1ccc(-c2nc(C)nc3c2CCN(CC2CC2)CC3)cc1	39.8µM
O=C1NC2(CCN([S+](=O)([O-])c3cccc(C(F)(F)F)c3)CC2)Oc2ccccc21	n
CC(C)(CC(=O)O)CC(=O)N1C[C@@H]2C[C@H](C1)c1ccc(-c3cccc(C(F)(F)F)c3)c(=O)n1C2	28µM
COc1ccc(-c2cc(N3CCC(NC(=O)c4cccs4)CC3)n[nH]2)cc1	n
Cc1cc(C)n2nc(C(=O)N3CCC4(CC3)C(=O)Nc3ccccc34)cc2n1	28µM
CC(C)(Oc1nn(CCN2CCOCC2)c2ccccc12)C(=O)NCCc1ccccc1	n
COc1cc(NC(=O)Cn2c(C(=O)c3cccc(F)c3)nc3ccccc32)cc(OC)c1	n
O=C(Cc1c[nH]c2ncc(-c3ccc(F)cc3)cc12)NCc1cccnc1	28µM
COc1cc(C(=O)Nc2ccccc2NS(C)(=O)=O)cc(OC)c1OC	n
CCNC(=O)c1cccnc1OC1CCN(C(=O)c2ccccc2C)C1 (configuration not stated)	n
CC(=O)Nc1ccc(C(=O)NC2CCN(c3cc(-c4cccs4)[nH]n3)C2)cc1 (configuration not stated)	18µM
COc1ccc(CCN2Cc3cc(NC(=O)c4ccc(F)cc4F)ccc3OC(C)C2=O)cc1 (configuration not stated)	n
Cc1ccc2c(COC(=O)C3=NN(C)C(=O)CC3)cc(=O)oc2c1	n
Clc1ccc(C2C=C(c3ccccc3)Nc3nnnn32)c(Cl)c1 (configuration not stated)	n
N#CCC(=O)Nc1ccc(C(=O)OCc2cccc(F)c2F)cc1	n
O=C(NC1CCN(c2cc(-c3ccccc3)[nH]n2)C1)c1ccc(Br)cc1 (configuration not stated)	n
COc1ccc(NC(=O)Cn2c(SCc3cc(C)ccc3C)nc3ccncc32)cc1OC	n
CCc1nc2nccc(-c3ccc(OC)c(OC)c3)n2n1	20µM
CC(C)CCN1CCc2c(n(Cc3cccnc3)n(CCc3ccccc3)c2=O)C1	32µM
SMILES	KDM5B inhibitor
O=c1c2nc(-c3cccc(O)c3)ccc2ncn1C1CC1	n
C[S+](=O)([O-])N1CC2(Cc3ccccc31)CN(C(=O)c1ccccc1)C2	n
CC(C)CCn1cnc2c1c(=O)n(CC(=O)Nc1ccc(F)c(F)c1)c(=O)n2Cc1ccccc1	n
Cc1cccc(NC(=S)Nc2ccc(S(=O)(=O)Nc3ccccc3)cc2)c1	n
Cc1ccc(S(=O)(=O)N2CCC(C(=O)N3CCC(CCc4ccc(O)cc4)CC3)CC2)c(C)c1	n
Cc1cc(C)c(CNC(=O)c2nc(-c3cnn(C)c3)cc3c2ccn3C)c(=O)[nH]1	22.4µM
O=C(NCCc1ccccc1)C1CC(=O)N(c2n[nH]c3cccc(F)c23)C1 (configuration not stated)	n
COc1ccc(-n2ccn(CC(=O)Nc3ccccc3C)c2=O)cc1	n
Cc1cc(C)n2nc(SCC(=O)c3cc(C)n(C(C)C)c3C)nc2n1	n
CCNC(=O)NCC1Cn2cccc2CN1C (configuration not stated)	22µM
CCOC(=O)c1nn(Cc2ccccc2)c2c1CN(C(=O)CC1C(=O)Nc3ccc(OC)cc31)CC2 (configuration not stated)	n
CC(C)(Oc1nn(Cc2cccc(Cl)c2)c2ccccc12)C(=O)NCC1CCOCC1	n
COc1ccc(C(CC(=O)NCc2cccnc2)c2ccccc2)cc1 (configuration not stated)	n
C[S+](=O)([O-])c1ccc(-c2ncc3c(n2)OCCN(c2ccccc2)C3=O)cc1	n
Cc1ccc(NC(=O)Cc2nc(-c3cc(C)n(-c4cc(C)on4)c3C)cs2)c(C)c1	n
CC1=C(C(=O)OC(C)(C)C)C(/C(Cl)=C/c2ccccc2)NC(=O)N1 (configuration not stated)	n
CC(C)c1noc(-c2ccccc2OCC(=O)Nc2ccccc2[N+](=O)[O-])n1	n
Cc1noc(C)c1-c1ccc2c(n1)CN(Cc1ccc(C(F)(F)F)cc1)C(=O)CO2	n
Cc1ccc(CN2CC[C@@H]3[C@H]2C(=O)NC[C@H](CCC(=O)N2CCN(c4ccccn4)CC2)N3C)cc1	32µM
O=C(c1ccc(F)cc1)N1CCc2c([nH]c3ccccc23)C1c1ccc(Cl)cc1 (configuration not stated)	n
CC(C)(C)c1cnc([C@@H]2COCCN2Cc2ccc(Cl)cc2)[nH]1	n
O=C(NC1CCN(c2cc(-c3cccs3)[nH]n2)C1)c1ccc(F)cc1Cl (configuration not stated)	16µM
CCc1ccc(CNC(=O)C2COc3ccc(OC)cc3C2)cc1 (configuration not stated)	n
CC(C)(C)CC(=O)N1CC[C@H]2CC(=O)N(Cc3cccnc3)CC[C@H]2C1	n
CCC(C(=O)NCCn1ccn2nc(-c3cccc(OC)c3)cc2c1=O)c1ccccc1 (configuration not stated)	n
Cc1cc(Br)ccc1NC(=O)CNC(=O)c1cc(=O)c2ccccc2o1	n
